# The supplement of paper PMC9694430
# How the values were obtained:
# Assay in all cases: thermal shift delta Tm vs DMSO control; higher = stronger stabilization (binding)
# Conditions in all cases: 12.5 µM; protein concentration 2 µM
# LOC_OS01G01410-cb001 = test system: LOC_OS01G01410-cb001
# Summary of the method: (§1)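 Thermal shift values come from differential scanning fluorimetry on purified rice kinase domains made in E. coli, with melting temperatures obtained from Boltzmann fits. Samples of 19.5 μl held 2 μM kinase, 100 mM potassium phosphate pH 7.5, 150 mM NaCl, 10% glycerol, 5 × SYPRO Orange and compound in DMSO, and were heated from 25°C to 95°C at 0.05°C/s. Each shift is a triplicate mean relative to the DMSO-only protein sample.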
# LOC_OS01G02750-cb003 = test system: LOC_OS01G02750-cb003
# Summary of the method: as §1
# LOC_OS01G10900-cb004 = test system: LOC_OS01G10900-cb004
# Summary of the method: as §1
# LOC_OS01G13800-cb001 = test system: LOC_OS01G13800-cb001
# Summary of the method: as §1
# LOC_OS01G14860-cb001 = test system: LOC_OS01G14860-cb001
# Summary of the method: as §1
# LOC_OS01G21960-cb002 = test system: LOC_OS01G21960-cb002
# Summary of the method: as §1
# LOC_OS01G39600-cb002 = test system: LOC_OS01G39600-cb002
# Summary of the method: as §1
# LOC_OS01G48390-cb002 = test system: LOC_OS01G48390-cb002
# Summary of the method: as §1
# LOC_OS01G51400-cb002 = test system: LOC_OS01G51400-cb002
# Summary of the method: as §1
# LOC_OS01G52050-cb004 = test system: T1, LOC_OS01G52050-cb004
# T1 sequence (whole entry): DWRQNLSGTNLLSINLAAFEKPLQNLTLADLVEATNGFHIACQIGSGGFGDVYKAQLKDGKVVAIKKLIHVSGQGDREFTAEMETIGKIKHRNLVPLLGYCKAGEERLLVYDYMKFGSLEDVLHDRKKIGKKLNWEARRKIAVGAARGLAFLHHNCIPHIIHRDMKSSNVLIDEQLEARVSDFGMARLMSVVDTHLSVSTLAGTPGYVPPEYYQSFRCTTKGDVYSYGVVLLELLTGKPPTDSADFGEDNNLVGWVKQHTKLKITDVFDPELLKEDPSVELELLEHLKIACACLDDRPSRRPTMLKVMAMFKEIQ
# Summary of the method: as §1
# LOC_OS01G57100-cb003 = test system: LOC_OS01G57100-cb003
# Summary of the method: as §1
# LOC_OS01G60330-cb001 = test system: LOC_OS01G60330-cb001
# Summary of the method: as §1
# LOC_OS01G60700-cb002 = test system: LOC_OS01G60700-cb002
# Summary of the method: as §1
# LOC_OS01G63280-cb003 = test system: LOC_OS01G63280-cb003
# Summary of the method: as §1
# LOC_OS01G67340-cb003 = test system: LOC_OS01G67340-cb003
# Summary of the method: as §1
# LOC_OS01G70970-cb002 = test system: LOC_OS01G70970-cb002
# Summary of the method: as §1
# LOC_OS02G07810-cb001 = test system: LOC_OS02G07810-cb001
# Summary of the method: as §1
# LOC_OS02G08530-cb003 = test system: LOC_OS02G08530-cb003
# Summary of the method: as §1
# LOC_OS02G14120-cb001 = test system: LOC_OS02G14120-cb001
# Summary of the method: as §1
# LOC_OS02G17970-cb001 = test system: LOC_OS02G17970-cb001
# Summary of the method: as §1
# 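Further: purified Escherichia coli-expressed rice kinase domain construct.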
SMILES,thermal shift delta Tm (LOC_OS01G01410-cb001) [°C],thermal shift delta Tm (LOC_OS01G02750-cb003) [°C],thermal shift delta Tm (LOC_OS01G10900-cb004) [°C],thermal shift delta Tm (LOC_OS01G13800-cb001) [°C],thermal shift delta Tm (LOC_OS01G14860-cb001) [°C],thermal shift delta Tm (LOC_OS01G21960-cb002) [°C],thermal shift delta Tm (LOC_OS01G39600-cb002) [°C],thermal shift delta Tm (LOC_OS01G48390-cb002) [°C],thermal shift delta Tm (LOC_OS01G51400-cb002) [°C],thermal shift delta Tm (LOC_OS01G52050-cb004) [°C],thermal shift delta Tm (LOC_OS01G57100-cb003) [°C],thermal shift delta Tm (LOC_OS01G60330-cb001) [°C],thermal shift delta Tm (LOC_OS01G60700-cb002) [°C],thermal shift delta Tm (LOC_OS01G63280-cb003) [°C],thermal shift delta Tm (LOC_OS01G67340-cb003) [°C],thermal shift delta Tm (LOC_OS01G70970-cb002) [°C],thermal shift delta Tm (LOC_OS02G07810-cb001) [°C],thermal shift delta Tm (LOC_OS02G08530-cb003) [°C],thermal shift delta Tm (LOC_OS02G14120-cb001) [°C],thermal shift delta Tm (LOC_OS02G17970-cb001) [°C]
CNc1nc(Nc2cnn([C@H]3CCN(C4COC4)C[C@@H]3F)c2Cl)ncc1C(F)(F)F,0.23,0.99,0.28,0.15,0.15,1.33,0.09,1.82,0.18,1.16,0.76,2.09,0.99,0.1,0.67,1.35,0.49,2.55,2.26,0.35
CNc1nc(Nc2cn(C(C)(C)C#N)nc2C)ncc1C(F)(F)F,0.23,1.65,0.23,0.93,0.11,1.18,-0.3,0.76,0.31,0.37,1.92,1.38,1.27,0.69,0.49,0.2,0.4,0.86,0.65,1.09
